Here are results for 20 compounds from PubChem BioAssay (NCATS).

Assay [1] deals with Cytochrome P450 2C9 (Homo sapiens) (UniProt P11712). As to the kind of experiment: qHTS Assay for Inhibitors and Substrates of Cytochrome P450 2C9 (AID 883). For activity change, negative = inhibition: % is set by controls: 0 for no effect and ±100 for the full control effect. Note: nearly all actives have a fitted effect of over 60% in size. Note: potency is the fitted concentration of half-maximal effect. The procedure, abridged: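 A luminogenic readout tracked human CYP2C9 (10nM) converting deoxyluciferin (100uM, at KM) in 25mM KPO4 during 60 min at 37C with regenerated NADPH. Values normalized to 57uM sulphaphenazole as complete inhibition.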
Chain of Cytochrome P450 2C9 (Homo sapiens) (P11712 whole entry, looked up): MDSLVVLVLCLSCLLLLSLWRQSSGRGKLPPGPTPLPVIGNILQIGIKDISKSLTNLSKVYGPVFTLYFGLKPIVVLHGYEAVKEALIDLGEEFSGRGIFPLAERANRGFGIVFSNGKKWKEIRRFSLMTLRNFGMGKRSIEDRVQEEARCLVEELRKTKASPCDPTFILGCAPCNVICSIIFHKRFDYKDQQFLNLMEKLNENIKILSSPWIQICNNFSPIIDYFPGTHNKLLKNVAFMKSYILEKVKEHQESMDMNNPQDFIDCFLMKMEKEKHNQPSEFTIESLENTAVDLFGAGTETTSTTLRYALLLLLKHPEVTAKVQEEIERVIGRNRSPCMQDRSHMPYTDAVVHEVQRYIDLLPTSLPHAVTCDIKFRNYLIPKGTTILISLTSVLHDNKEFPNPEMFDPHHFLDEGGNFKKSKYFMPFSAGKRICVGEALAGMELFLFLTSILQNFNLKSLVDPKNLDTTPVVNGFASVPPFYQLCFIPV

Assay [2] addresses Cytochrome P450 3A4 (Homo sapiens) (UniProt P08684). Description: qHTS Assay for Inhibitors and Substrates of Cytochrome P450 3A4 (AID 884). Note: series mostly up to about 57 µM; % is set by controls: 0 for no effect and ±100 for the full control effect; nearly all actives have a fitted effect of over 50% in size. Summed up: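 20 nM human CYP3A4 with 25 uM Luciferin-PPXE (at KM) in 200 mM KPO4, preincubated 10 min with compound; NADPH regeneration started a 60 min RT reaction. Luciferin detected by luminescence, normalized to 57 uM ketoconazole as full inhibition.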

Assay [3] has as its target Cytochrome P450 2D6 (Homo sapiens) (UniProt P10635). Description: qHTS Assay for Inhibitors and Substrates of Cytochrome P450 2D6 (AID 891).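 Note: luciferin methyl ether substrate demethylated by CYP2D6 with NADPH regeneration; % is set by controls: 0 for no effect and ±100 for the full control effect; nearly all actives have a fitted effect of over 60% in size.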 The procedure, abridged: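 Human CYP2D6 (5 nM) with 30 uM Luciferin-ME EGE (at Km) in 100 mM KPO4, compound preincubated 10 min, then NADPH regeneration system for 60 min at room temperature. Luciferin read by luminescence; normalized to 1.43 uM quinidine.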
Background: qHTS replaces the single test concentration by a dilution series.

In assay [4] the target is Cytochrome P450 2C19 (Homo sapiens) (UniProt P33261). Description: qHTS Assay for Inhibitors and Substrates of Cytochrome P450 2C19 (AID 899). For activity, negative = inhibition: % is set by controls: 0 for no effect and ±100 for the full control effect. Note: nearly all actives have a fitted effect of over 60% in size. Note: potency is the fitted concentration of half-maximal effect. The procedure, abridged: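 NADPH-dependent conversion of Luciferin-H EGE (10uM, at KM) by 5nM enzyme in 50mM KPO4, 60 min at 37C following 10 min compound preincubation. Stopped with luciferin detection buffer; luminescence read after 20 min.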
Chain of Cytochrome P450 2C19 (Homo sapiens) (P33261 whole entry, looked up): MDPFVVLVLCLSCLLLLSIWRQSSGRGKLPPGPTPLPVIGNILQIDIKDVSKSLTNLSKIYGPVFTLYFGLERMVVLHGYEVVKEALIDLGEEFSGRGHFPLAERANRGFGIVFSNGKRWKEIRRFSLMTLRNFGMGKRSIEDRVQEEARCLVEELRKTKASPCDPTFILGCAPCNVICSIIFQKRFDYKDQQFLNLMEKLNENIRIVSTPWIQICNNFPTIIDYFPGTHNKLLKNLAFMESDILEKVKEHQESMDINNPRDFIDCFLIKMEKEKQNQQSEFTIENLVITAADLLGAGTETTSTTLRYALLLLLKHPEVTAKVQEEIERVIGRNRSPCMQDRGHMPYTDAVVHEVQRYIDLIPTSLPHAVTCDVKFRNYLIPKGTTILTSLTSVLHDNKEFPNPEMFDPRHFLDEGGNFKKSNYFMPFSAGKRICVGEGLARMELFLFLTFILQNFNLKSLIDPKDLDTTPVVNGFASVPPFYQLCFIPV

A short description of assay [5]: qHTS for Inhibitors of Plasmodium falciparum (GB4) proliferation (AID 504315).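 For activity change, negative = inhibition: 0% = DMSO vehicle and -100% = 0.29 µM artemisinin control.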 Note: nearly all actives have a fitted effect of over 50% in size. Note: potency is the fitted concentration of half-maximal effect. The procedure, abridged: (§1)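 Erythrocytes infected with P. falciparum line (0.3% parasitemia, 2.5% hematocrit final) incubated with compounds 72 h at 37 °C, 5% CO2; SYBR Green lysis buffer added, fluorescence read next day. Normalized to 0.29 uM artemisinin and DMSO.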
Assay [6] is described as follows: qHTS for Inhibitors of Plasmodium falciparum (7G8) proliferation (AID 504316).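 For activity change, negative = inhibition: series mostly up to about 6.7 µM; 0% = DMSO vehicle and -100% = 0.29 µM artemisinin full kill.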 Note: nearly all actives have a fitted effect of over 65% in size. Note: potency is the fitted concentration of half-maximal effect. The procedure, abridged:
as §1

Assay [7] is described as follows: qHTS for Inhibitors of Plasmodium falciparum (HB3) proliferation (AID 504318).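 For activity change, negative = inhibition: 0% = DMSO vehicle and -100% = artemisinin control.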 Note: nearly all actives have a fitted effect of over 60% in size. Note: potency is the fitted concentration of half-maximal effect. The procedure, abridged:
as §1

Assay [8] can be described thus: qHTS for Inhibitors of Plasmodium falciparum (CP250) proliferation (AID 504320).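 Note: plate controls were DMSO vehicle for no effect and 0.29 µM artemisinin control for full effect.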 Summed up: as §1
Assay [9] concerns the target Atrial natriuretic peptide receptor 1 (Homo sapiens) (UniProt P16066). As to the kind of experiment: Natriuretic polypeptide receptor (hNpr1) antagonism - Pilot CMLD screen (AID 1347052; calls by dose curve;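 note: cGMP level read as GloSensor luciferase luminescence after agonist stimulation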; note: potency is the fitted concentration of half-maximal effect;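 for activity change, negative = inhibition: HEK293 cells with hNpr1 stimulated by hNppA peptide at 0.1 nM; series mostly up to about 9.2 µM; % is set by controls: 0 for no effect and ±100 for the full control effect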).
Assay [10] has as its target Cytochrome P450 3A4 (Homo sapiens) (UniProt P08684). As to the kind of experiment: qHTS Assay for Activators of Cytochrome P450 3A4 (AID 885). Note: nearly all actives have a fitted effect of over 65% in size. The procedure, abridged: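 Signal was normalized against complete inhibition by 57 uM ketoconazole. The reaction used 20nM CYP3A4 with 25uM Luciferin-PPXE, 10-min compound preincubation and a 60-min NADPH-supported step at RT.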

A short description of assay [11]: qHTS Assay for Identification of Small Molecule Agonists for Hypoxia Response Element Signaling Pathway (AID 914; active = well fitted activation curve with a large enough effect in the signal ratio, with a control signal flat, not every such curve was filed as active; the % refers to the signal ratio; note: % of control where 0% means no effect). To be noted: ME-180 (cervical carcinoma) HRE-bla reporter, beta-lactamase ratio, CoCl2, 17 h; hits give high values. Summed up:
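HRE-bla ME-180 cells with beta-lactamase reporter under hypoxia response element, compounds with EC50 CoCl2 for 17 hours at 37 C. CCF4 substrate, 460nm/530nm emission ratio gave %Activity; AC50 from titration series.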

Where “and” joins values, the source holds several entries; their conditions need not be identical. Equal values may be shown once. Values without a mark were called inactive. Records with an inconclusive call do not appear. Calls of active or inactive are those of the source. Unless noted, calls come from the whole dose curve; as a rule, active = well fitted curve in the direction sought with a large enough effect; inconclusive = small, poorly fitted or top-dose-only effect, or another doubt; inactive = no such curve, though single readings can be large; an effect the other way counts as inactive or inconclusive.

Chain of Atrial natriuretic peptide receptor 1 (Homo sapiens) (P16066 whole entry, looked up): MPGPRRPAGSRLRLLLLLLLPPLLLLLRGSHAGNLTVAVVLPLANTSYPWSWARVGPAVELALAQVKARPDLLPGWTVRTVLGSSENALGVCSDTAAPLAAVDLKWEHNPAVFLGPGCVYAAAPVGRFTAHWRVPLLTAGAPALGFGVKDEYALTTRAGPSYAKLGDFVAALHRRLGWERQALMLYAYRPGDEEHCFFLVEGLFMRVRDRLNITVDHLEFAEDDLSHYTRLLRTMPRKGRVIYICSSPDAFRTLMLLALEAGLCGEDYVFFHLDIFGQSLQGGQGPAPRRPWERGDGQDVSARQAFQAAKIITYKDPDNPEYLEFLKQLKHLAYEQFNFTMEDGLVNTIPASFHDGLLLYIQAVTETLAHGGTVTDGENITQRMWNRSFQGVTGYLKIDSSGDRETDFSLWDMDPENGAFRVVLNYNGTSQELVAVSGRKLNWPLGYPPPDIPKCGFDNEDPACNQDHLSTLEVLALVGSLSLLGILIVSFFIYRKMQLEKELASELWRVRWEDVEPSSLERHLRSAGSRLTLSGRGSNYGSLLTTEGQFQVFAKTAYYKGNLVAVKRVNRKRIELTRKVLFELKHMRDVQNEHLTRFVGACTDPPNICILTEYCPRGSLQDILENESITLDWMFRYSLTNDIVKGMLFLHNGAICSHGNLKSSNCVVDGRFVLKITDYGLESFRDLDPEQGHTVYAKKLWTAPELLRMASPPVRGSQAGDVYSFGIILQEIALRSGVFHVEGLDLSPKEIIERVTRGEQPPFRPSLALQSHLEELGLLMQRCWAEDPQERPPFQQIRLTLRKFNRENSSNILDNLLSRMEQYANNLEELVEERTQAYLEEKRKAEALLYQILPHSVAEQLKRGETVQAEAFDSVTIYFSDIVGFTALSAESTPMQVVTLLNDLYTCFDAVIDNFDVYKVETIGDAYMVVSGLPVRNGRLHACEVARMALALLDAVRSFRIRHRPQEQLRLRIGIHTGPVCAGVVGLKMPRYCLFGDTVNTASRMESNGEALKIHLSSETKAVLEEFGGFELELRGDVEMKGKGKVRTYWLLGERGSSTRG
Chain of Cytochrome P450 3A4 (Homo sapiens) (P08684 whole entry, looked up): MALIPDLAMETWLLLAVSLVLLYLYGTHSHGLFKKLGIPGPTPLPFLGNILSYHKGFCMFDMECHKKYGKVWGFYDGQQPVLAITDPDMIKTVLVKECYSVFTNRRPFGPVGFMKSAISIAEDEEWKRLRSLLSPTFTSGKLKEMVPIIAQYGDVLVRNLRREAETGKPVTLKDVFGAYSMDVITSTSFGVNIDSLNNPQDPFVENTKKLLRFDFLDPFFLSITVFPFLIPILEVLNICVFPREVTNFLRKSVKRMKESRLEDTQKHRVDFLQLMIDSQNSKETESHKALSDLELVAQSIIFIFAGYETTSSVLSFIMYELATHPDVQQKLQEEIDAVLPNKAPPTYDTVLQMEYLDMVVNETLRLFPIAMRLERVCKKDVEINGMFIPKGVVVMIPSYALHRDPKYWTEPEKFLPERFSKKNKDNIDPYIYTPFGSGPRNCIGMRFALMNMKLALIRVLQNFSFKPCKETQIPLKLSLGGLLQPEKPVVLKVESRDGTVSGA
Chain of Cytochrome P450 2D6 (Homo sapiens) (P10635 whole entry, looked up): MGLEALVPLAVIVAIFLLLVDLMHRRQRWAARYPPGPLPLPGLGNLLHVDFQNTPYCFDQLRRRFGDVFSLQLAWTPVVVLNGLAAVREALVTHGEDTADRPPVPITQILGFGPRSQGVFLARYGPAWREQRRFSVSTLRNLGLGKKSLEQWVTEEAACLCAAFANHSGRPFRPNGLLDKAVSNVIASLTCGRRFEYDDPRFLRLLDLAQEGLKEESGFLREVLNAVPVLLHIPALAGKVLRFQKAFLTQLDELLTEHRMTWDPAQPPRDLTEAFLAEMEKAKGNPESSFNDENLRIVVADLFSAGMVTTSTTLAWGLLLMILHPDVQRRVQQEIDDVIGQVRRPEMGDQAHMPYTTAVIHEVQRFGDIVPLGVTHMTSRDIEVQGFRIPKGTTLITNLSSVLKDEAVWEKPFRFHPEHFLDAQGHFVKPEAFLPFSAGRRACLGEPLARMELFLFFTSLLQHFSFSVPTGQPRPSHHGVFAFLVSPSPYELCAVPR

For the compound `C=CCC1(c2ccccc2)Oc2ccccc2-c2nc3cc(Cl)c(Cl)cc3nc21` (centres undefined), the activity change, negative = inhibition in assay [1] is -6.17% [at 11.4 µM] and 38.3% [at 11.4 µM]; in assay [2] it was -17.8% [at 11.4 µM] and -22.2% [at 11.4 µM]; in assay [3], 2.78% [at 11.4 µM] and 6.33% [at 11.4 µM]. In assay [4], the activity, negative = inhibition was 39.4% [at 11.4 µM] and 70.5% [at 11.4 µM]. The Potency entry in [5], in assay [6], in assay [7], in assay [8] and in assay [9] was “inactive” in each case.
Regarding `CC(C)CON=C1C[C@@H](O)[C@@H](O)[C@@H]2[C@H]3C(=O)N(Cc4ccccc4)C(=O)[C@@H]3CC[C@@H]12`, the Potency entry in assay [5], in [6], in assay [7], in assay [8] and in assay [9] was “inactive” each time.
In the case of `C[C@@H]1C[C@](C)(C(=O)c2ccco2)C=C1c1ccco1`, the Potency result in assay [5], in [6], in assay [7], in assay [8] and in assay [9] was “inactive” throughout.
Consider `CC(C)=CCN1C(=O)[C@]2(O[C@H](C)CC3=CCCC32)c2c(Br)cccc21` (some centres undefined), for which the Potency entry in assay [5], in assay [6], in assay [7], in assay [8] and in assay [9] was “inactive” in each case.
Take `C#CC1(O)C(OC)=CC2C(=O)C1C(c1ccccc1)C2C` (centres undefined): the Potency result in [5], in [6], in [7], in [8] and in [9] was “inactive” throughout.
Regarding `COC(=O)CC=C[C@@H](C)[C@H](NC(=O)OC)c1ccccc1Br`, the Potency entry in assay [5], in assay [6], in [7], in assay [8] and in [9] was “inactive” each time.
As for `CC1(O)C(=O)C=C2C=C3CCCN3C=C2C1=O` (centres undefined), the activity change, negative = inhibition in assay [1] was 3.99% [at 11.4 µM]; in assay [2] it was -12% [at 11.4 µM]. Also, the activity, negative = inhibition in [4] was 32.3% [at 11.4 µM]. Moreover, the Potency result in [5], in assay [6], in assay [7], in assay [8] and in assay [9] was “inactive” throughout.
On to `COc1ccc(NC2=CC(c3ccccc3)N(c3ccc(OC)cc3)C2=O)cc1` (centres undefined), for which the Potency result in assay [5], in [6], in [7], in [8] and in assay [9] was “inactive” throughout.
`COC(=O)CCC(=O)OC1(C)C(=O)C=C2C=C(C3CC3)N(Cc3ccco3)C=C2C1=O` (centres undefined): the Potency entry in assay [5], in assay [6], in assay [7], in assay [8] and in assay [9] was “inactive” throughout.
Take `COC1=C[C@H](C(=O)NCc2ccc(Br)cc2)[C@H](C)[C@@H](c2ccccc2)CC1=O`: the Potency entry in assay [5], in assay [6], in assay [7], in assay [8] and in assay [9] was “inactive” throughout.
As for `O=C1N[C@H](Cc2ccccc2)C(=O)N1Cc1cccc2ccccc12`, the Potency entry in assay [5], in assay [6], in assay [7], in assay [8] and in assay [9] was “inactive” each time.
For the compound `CC(CCC#N)[N+](=O)[O-]` (centres undefined), the Potency entry in assay [5], in [6], in assay [7] and in [8] was “inactive” throughout. In assay [9], the Potency was 5310 nM (active).
As to `CC1=C(C)CC(c2ccccc2)C(C(=O)c2ccccc2O)C1` (centres undefined), the activity change, negative = inhibition in [1] is -27.8% [at 11.4 µM]; in assay [2], -21.6% [at 11.4 µM]; in assay [3] it was 6.86% [at 11.4 µM]. Besides, the activity, negative = inhibition in assay [4] is -23.3% [at 11.4 µM]. Besides, the Potency entry in assay [5], in assay [6], in assay [7], in assay [8] and in [9] was “inactive” throughout.
In the case of `CCOC(=O)CN1C(=O)NC(c2cccc(F)c2)C(C(C)=O)=C1C` (centres undefined), the Potency result in assay [5], in assay [6], in assay [7], in [8] and in assay [9] was “inactive” each time.
On to `COc1cc2c(c(OC)c1OC)CC(C)=C(C)CC2NC(=O)C(F)(F)F` (centres undefined), for which the Potency entry in assay [5], in assay [6], in [7], in assay [8] and in [9] was “inactive” throughout.
As to `CNc1ccccc1C(=O)OCC(C)=O`, the activity change, negative = inhibition in [1] is 24.8% [at 11.4 µM]; in [2] it was -11.5% [at 11.4 µM]; in assay [3] it was 9.06% [at 11.4 µM]. In addition, the activity, negative = inhibition in assay [4] was -17.8% [at 11.4 µM]. Also, the Potency entry in assay [5], in [6], in [7], in [8] and in assay [9] was “inactive” in each case.
Consider `O=C1CCCC=C1[C@@H](O)CCOC(c1ccccc1)(c1ccccc1)c1ccccc1`, for which the Potency was 794 nM (active) in [1]; 251 nM (active) in [4]; 1510 nM (active) in assay [5]; 1690 nM (active) in assay [6]; 1510 nM (active) in [7]. In assay [9], the Potency entry was “inactive”.
As for `C=CCOC(=O)N[C@@H](CCc1ccccc1)C(C(C)=O)C(C)=O`, the Potency result in [5], in assay [6], in assay [7], in assay [8] and in assay [9] was “inactive” throughout.
In the case of `C[C@@H]1CC[C@H]2C(=O)NC[C@@H](O)CN2[C@@H]1c1ccc(Br)cc1`, the activity change, positive = activation in [10] was -42.5% [at 11.4 µM]. Further, the Potency in assay [4] was 2000 nM (active). The activation in assay [11] is -3.48%. Also, the Potency entry in [5], in assay [6], in assay [7], in assay [8] and in assay [9] was “inactive” in each case.
Turning to `COC(=O)CC=C[C@@H](C)[C@H](OC)c1cc(OC)ccc1Br`, the Potency entry in assay [5], in assay [6], in [7], in assay [8] and in [9] was “inactive” in each case.
